This passage reports binding signal results from paper PMC7862700, “An all-to-all approach to the identification of sequence-specific readers for epigenetic DNA modifications on cytosine”.

Common to all, as to experiment: DAPPL (digital affinity profiling via proximity ligation, sequencing); 10 mM Tris-HCl pH 7.5, 50 mM NaCl, 1 mM DTT, 4% glycerol, room temperature, 30 min; GST-TFs on glutathione beads, 16-mer random dsDNA library, 0.1% formaldehyde crosslink after washing; high values mean tight binding
Holding throughout (details): protein: recombinant; tags: N-terminal GST; dsDNA, one strand shown

Assay [1] has as its target T1, ERF (Homo sapiens, UniProt P50548 1-548).
T1 sequence: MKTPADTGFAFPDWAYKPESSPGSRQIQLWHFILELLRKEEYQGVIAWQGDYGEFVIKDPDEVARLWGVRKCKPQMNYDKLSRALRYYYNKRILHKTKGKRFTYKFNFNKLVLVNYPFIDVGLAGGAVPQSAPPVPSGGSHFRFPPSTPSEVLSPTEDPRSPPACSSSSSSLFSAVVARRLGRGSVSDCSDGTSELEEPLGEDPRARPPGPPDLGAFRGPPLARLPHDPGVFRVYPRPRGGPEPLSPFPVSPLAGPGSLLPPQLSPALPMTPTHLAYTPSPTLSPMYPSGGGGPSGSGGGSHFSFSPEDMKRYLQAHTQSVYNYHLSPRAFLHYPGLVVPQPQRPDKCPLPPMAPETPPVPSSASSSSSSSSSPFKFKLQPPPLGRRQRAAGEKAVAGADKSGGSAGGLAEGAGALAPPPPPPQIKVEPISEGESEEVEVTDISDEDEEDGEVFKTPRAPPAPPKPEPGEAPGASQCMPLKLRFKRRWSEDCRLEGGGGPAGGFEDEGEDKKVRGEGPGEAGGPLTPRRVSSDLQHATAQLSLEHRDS
In a few lines:
(§1)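 Pools were built from human transcription factors expressed in yeast as GST fusions, captured on glutathione beads and DNA-barcoded, along with a tag-only sample. Incubation with 200 nmole of a 16-mer random double-stranded DNA library lasted 30 min at room temperature in Tris/NaCl/DTT/glycerol buffer, and was followed by washing, 0.1% formaldehyde crosslinking, proximity ligation, PCR amplification and Illumina NextSeq500 sequencing. Binding signal is the quotient of each hexamer's read frequency for a factor and its frequency for the tag-only sample.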

The target of assay [2] is T2, ETV3L (Homo sapiens, UniProt Q6ZN32 1-361).
T2 sequence: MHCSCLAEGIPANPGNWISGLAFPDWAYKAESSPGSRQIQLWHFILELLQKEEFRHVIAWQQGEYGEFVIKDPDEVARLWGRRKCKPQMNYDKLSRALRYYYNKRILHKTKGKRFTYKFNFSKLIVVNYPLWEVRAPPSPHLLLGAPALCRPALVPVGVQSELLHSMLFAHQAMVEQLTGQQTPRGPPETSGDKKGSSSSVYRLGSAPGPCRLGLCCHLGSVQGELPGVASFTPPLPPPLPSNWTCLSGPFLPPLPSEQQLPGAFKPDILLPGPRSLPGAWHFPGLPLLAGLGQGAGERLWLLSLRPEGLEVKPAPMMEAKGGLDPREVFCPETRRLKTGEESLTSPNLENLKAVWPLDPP
In a few lines:
as §1

Assay [3] addresses T3, ETS2 (Homo sapiens, UniProt P15036 1-469).
T3 sequence: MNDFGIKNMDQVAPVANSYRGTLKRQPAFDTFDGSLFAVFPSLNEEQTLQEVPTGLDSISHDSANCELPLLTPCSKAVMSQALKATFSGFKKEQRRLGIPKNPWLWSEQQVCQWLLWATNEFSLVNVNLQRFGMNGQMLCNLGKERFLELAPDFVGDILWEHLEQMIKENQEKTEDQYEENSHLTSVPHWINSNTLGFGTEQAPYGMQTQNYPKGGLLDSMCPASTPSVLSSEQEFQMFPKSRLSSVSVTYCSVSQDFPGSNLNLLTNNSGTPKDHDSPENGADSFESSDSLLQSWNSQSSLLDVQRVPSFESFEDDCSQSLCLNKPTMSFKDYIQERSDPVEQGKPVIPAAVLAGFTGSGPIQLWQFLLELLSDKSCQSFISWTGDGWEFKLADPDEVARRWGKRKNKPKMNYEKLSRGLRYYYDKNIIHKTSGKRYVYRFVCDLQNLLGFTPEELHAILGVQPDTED
In a few lines:
as §1

Assay [4] concerns the target T4, SPDEF (Homo sapiens, UniProt O95238 1-335).
T4 sequence: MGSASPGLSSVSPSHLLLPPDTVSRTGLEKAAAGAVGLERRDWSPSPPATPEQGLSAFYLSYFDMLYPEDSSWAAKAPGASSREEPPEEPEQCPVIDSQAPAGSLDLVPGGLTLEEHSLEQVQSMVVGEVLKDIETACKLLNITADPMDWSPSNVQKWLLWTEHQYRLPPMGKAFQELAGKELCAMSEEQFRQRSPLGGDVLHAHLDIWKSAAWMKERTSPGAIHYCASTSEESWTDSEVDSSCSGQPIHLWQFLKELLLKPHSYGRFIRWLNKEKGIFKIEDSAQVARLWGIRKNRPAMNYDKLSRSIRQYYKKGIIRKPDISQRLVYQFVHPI
Summed up:
as §1

For assay [5], the target named is T5, ETV7 (Homo sapiens, UniProt Q9Y603 1-341).
T5 sequence: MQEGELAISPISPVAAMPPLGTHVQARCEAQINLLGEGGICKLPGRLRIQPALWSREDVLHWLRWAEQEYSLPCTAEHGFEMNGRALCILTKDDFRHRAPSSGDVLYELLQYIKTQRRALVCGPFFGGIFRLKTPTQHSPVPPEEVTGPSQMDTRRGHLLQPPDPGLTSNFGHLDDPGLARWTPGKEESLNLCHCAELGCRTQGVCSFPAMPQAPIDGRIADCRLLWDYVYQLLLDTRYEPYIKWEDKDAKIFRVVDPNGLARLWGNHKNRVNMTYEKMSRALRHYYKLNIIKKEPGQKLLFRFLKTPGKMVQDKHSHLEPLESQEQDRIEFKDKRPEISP
In a few lines: as §1

The target of assay [6] is T6, ELF5 (Homo sapiens, UniProt Q9UKW6-2 1-255).
T6 sequence: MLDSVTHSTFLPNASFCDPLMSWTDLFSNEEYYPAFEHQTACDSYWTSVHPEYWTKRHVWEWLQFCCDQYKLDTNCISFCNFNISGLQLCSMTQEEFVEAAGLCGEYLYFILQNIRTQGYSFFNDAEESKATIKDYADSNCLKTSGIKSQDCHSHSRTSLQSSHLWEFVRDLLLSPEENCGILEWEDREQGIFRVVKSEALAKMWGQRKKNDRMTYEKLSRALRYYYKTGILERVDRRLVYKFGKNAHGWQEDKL
In a few lines:
as §1

In assay [7] the target is T7, ETV3 (Homo sapiens, UniProt P41162-2 1-143).
T7 sequence: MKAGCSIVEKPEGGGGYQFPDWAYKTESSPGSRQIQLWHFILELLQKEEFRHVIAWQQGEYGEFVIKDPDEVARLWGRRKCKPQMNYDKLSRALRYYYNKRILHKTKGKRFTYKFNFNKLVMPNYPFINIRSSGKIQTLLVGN
In a few lines: as §1

Assay [8] addresses ETV6 (Homo sapiens, UniProt P41212 1-452). Summed up:
as §1

ETV6, sequence (P41212 whole entry): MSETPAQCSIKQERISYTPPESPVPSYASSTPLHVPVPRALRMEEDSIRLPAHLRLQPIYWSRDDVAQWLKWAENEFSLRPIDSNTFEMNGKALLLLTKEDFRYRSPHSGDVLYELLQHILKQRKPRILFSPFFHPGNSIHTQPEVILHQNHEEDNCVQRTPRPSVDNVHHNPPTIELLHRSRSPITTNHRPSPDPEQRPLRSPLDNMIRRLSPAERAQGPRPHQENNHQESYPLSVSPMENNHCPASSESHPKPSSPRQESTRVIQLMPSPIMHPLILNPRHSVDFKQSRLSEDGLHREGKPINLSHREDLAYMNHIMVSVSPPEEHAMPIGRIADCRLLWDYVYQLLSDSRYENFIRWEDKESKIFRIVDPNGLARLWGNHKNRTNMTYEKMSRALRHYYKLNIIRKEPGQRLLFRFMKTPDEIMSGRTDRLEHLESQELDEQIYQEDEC

TACTAG: the binding signal in assay [1] was 1.07 fold enrichment (6-mer frequency, TF over GST control); in assay [2], 1.04 fold enrichment (6-mer frequency, TF over GST control); in assay [3] it was 1 fold enrichment (6-mer frequency, TF over GST control); in assay [4], 1.01 fold enrichment (6-mer frequency, TF over GST control); in assay [5], 1 fold enrichment (6-mer frequency, TF over GST control).

Regarding TTTCTT, the binding signal in assay [1] was 1.22 fold enrichment (6-mer frequency, TF over GST control); in assay [2], 1.34 fold enrichment (6-mer frequency, TF over GST control); in assay [3], 1.32 fold enrichment (6-mer frequency, TF over GST control); in assay [4], 1.19 fold enrichment (6-mer frequency, TF over GST control); in assay [5] it was 1.37 fold enrichment (6-mer frequency, TF over GST control); in assay [6], 1.31 fold enrichment (6-mer frequency, TF over GST control). Further, the binding signal in assay [7] is 1.34 fold enrichment (6-mer frequency, TF over GST control); in assay [8], 1.23 fold enrichment (6-mer frequency, TF over GST control).

Consider CACTCG, for which the binding signal in assay [1] was 1.1 fold enrichment (6-mer frequency, TF over GST control); in assay [2] it was 1.11 fold enrichment (6-mer frequency, TF over GST control); in assay [3], 1.22 fold enrichment (6-mer frequency, TF over GST control); in assay [4] it was 1.04 fold enrichment (6-mer frequency, TF over GST control); in assay [5], 1.13 fold enrichment (6-mer frequency, TF over GST control); in assay [6], 1.05 fold enrichment (6-mer frequency, TF over GST control). Moreover, the binding signal in assay [7] was 1.09 fold enrichment (6-mer frequency, TF over GST control); in assay [8], 1.1 fold enrichment (6-mer frequency, TF over GST control).

For ACGTAA, the binding signal is 1.12 fold enrichment (6-mer frequency, TF over GST control) in assay [1]; 1.09 fold enrichment (6-mer frequency, TF over GST control) in assay [2]; 1.08 fold enrichment (6-mer frequency, TF over GST control) in assay [3]; 1.11 fold enrichment (6-mer frequency, TF over GST control) in assay [4]; 1.08 fold enrichment (6-mer frequency, TF over GST control) in assay [5]; 1.09 fold enrichment (6-mer frequency, TF over GST control) in assay [6]. Besides, the binding signal was 1.17 fold enrichment (6-mer frequency, TF over GST control) in assay [7] and 1.07 fold enrichment (6-mer frequency, TF over GST control) in assay [8].

As to ACTCCT, the binding signal in assay [1] is 1.45 fold enrichment (6-mer frequency, TF over GST control); in assay [2], 1.54 fold enrichment (6-mer frequency, TF over GST control); in assay [3], 1.52 fold enrichment (6-mer frequency, TF over GST control); in assay [4] it was 1.42 fold enrichment (6-mer frequency, TF over GST control); in assay [5], 1.52 fold enrichment (6-mer frequency, TF over GST control); in assay [6], 1.42 fold enrichment (6-mer frequency, TF over GST control). Besides, the binding signal was 1.43 fold enrichment (6-mer frequency, TF over GST control) in assay [7] and 1.42 fold enrichment (6-mer frequency, TF over GST control) in assay [8].

Turning to TCGCGC, the binding signal in assay [1] was 1.12 fold enrichment (6-mer frequency, TF over GST control); in assay [2] it was 1.02 fold enrichment (6-mer frequency, TF over GST control); in assay [3], 1.12 fold enrichment (6-mer frequency, TF over GST control); in assay [4] it was 1.14 fold enrichment (6-mer frequency, TF over GST control); in assay [5], 1.23 fold enrichment (6-mer frequency, TF over GST control); in assay [6], 1.03 fold enrichment (6-mer frequency, TF over GST control).

Turning to GCTTTT, the binding signal in assay [1] is 1.16 fold enrichment (6-mer frequency, TF over GST control); in assay [2] it was 1.12 fold enrichment (6-mer frequency, TF over GST control); in assay [3] it was 1.17 fold enrichment (6-mer frequency, TF over GST control); in assay [4] it was 1.09 fold enrichment (6-mer frequency, TF over GST control); in assay [5], 1.21 fold enrichment (6-mer frequency, TF over GST control); in assay [6], 1.06 fold enrichment (6-mer frequency, TF over GST control). In addition, the binding signal was 1.15 fold enrichment (6-mer frequency, TF over GST control) in assay [7] and 1.22 fold enrichment (6-mer frequency, TF over GST control) in assay [8].

On to TAAGCC, for which the binding signal is 1.15 fold enrichment (6-mer frequency, TF over GST control) in assay [1]; 1.2 fold enrichment (6-mer frequency, TF over GST control) in assay [2]; 1.15 fold enrichment (6-mer frequency, TF over GST control) in assay [3]; 1.12 fold enrichment (6-mer frequency, TF over GST control) in assay [4]; 1.1 fold enrichment (6-mer frequency, TF over GST control) in assay [5]; 1.03 fold enrichment (6-mer frequency, TF over GST control) in assay [6]. Further, the binding signal in assay [7] was 1.12 fold enrichment (6-mer frequency, TF over GST control); in assay [8], 1.03 fold enrichment (6-mer frequency, TF over GST control).
